Results filed as inconclusive are left out. The source made the active and inactive calls.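 Rule for the calls, unless noted: active = normalized viability below 100% at a tested concentration; inactive = the rest.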
Experiments:
[1] = viability loss in pontine glioma line – cell-based, SU-DIPG-XIII, MIPE4.0, CellTiter-Glo, qHTS, dose response (AID 1347061; cut-off not given, nearly all actives have AC50 up to about 37 µM;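 note: cells exposed to compound for 48 hours before readout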); conditions: CellTiter-Glo ATP luminescence
[2] = viability loss in pontine glioma line – cell-based, SU-DIPG-IV, MIPE4.0, CellTiter-Glo, qHTS, dose response (AID 1347063; cut-off not given, nearly all actives have AC50 up to about 30 µM;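 note: compound exposure lasted 48 hours before the viability readout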); conditions: CellTiter-Glo ATP luminescence
[3] = growth inhibition of DIPG cells – cell-based, MIPE4.0 library, CellTiter-Glo luminescence, qHTS (AID 1347066; cut-off not given, nearly all actives have AC50 up to about 30 µM;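 note: cells exposed to compound for 48 hours before readout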); conditions: SU-DIPG-VI viability, CellTiter-Glo ATP luminescence
[4] = viability loss in pontine glioma line – cell-based, SU-DIPG-XXV, MIPE5.0, CellTiter-Glo, qHTS, dose response (AID 1347065; cut-off not given, nearly all actives have AC50 up to about 26 µM;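 note: cells exposed to compound for 48 hours before ATP readout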); conditions: CellTiter-Glo ATP luminescence
[5] = growth inhibition of DIPG cells – cell-based, MIPE5.0 library, qHTS (AID 1347068; cut-off not given, nearly all actives have IC50 up to about 30 µM;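 for IC50: cells exposed to compound for 48 hours before viability readout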); conditions: SU-DIPG-XXV viability
[6] = viability loss with induced miR-34 in A549 – imaging, A549 dox-inducible miR-34, nuclei and caspase counts, primary screen (AID 1347080;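 active = compounds whose cell count with miR-34 switched on is under 0.7 times the count with it off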); conditions: A549 miR-34 inducible, Hoechst nuclei count, 48 h
[7] = MELAS cybrid and Rieske KO viability enhancers – cell-based, MELAS cybrids, Rieske KO mouse fibroblasts, CellTiter-Glo, primary screen (AID 1508586;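 active = mean z-score across replicates of 1.96 or higher in either the MELAS or the Rieske mutant cell line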;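 note: z relative to plate mean and SD of compound and empty wells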); conditions: low glucose
[8] = viability loss in pontine glioma line – cell-based, SU-DIPG-XIII, MIPE5.0, CellTiter-Glo, qHTS, dose response (AID 1347064; cut-off not given, nearly all actives have AC50 up to about 23 µM;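 for AC50: cells exposed to compound for 48 hours before the viability read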); conditions: CellTiter-Glo ATP luminescence
[9] = JHH-DIPG-1 glioma cell viability, MIPE5.0 library, CellTiter-Glo luminescence, qHTS (AID 1347067; cut-off not given, nearly all actives have AC50 up to about 26 µM;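 note: cells exposed to compound for 48 hours before readout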); conditions: JHH-DIPG-1 glioma viability, CellTiter-Glo ATP luminescence
[10] = compounds altering HSF1 focus formation in cells – imaging, Selleck Cancer Library (AID 1347162; in the data active = plate-normalised HSF1 focus index below about 0.46); conditions: human cells, HSF1 nuclear foci imaging, at 10 µM; SSMD: measured here: HSF1 foci SSMD mean; cell count: measured here: cell number; plate-normalised HSF1 focus index: stronger effect = lower value
[11] = drug combination growth inhibition, ovarian cancer – cell-based, oncology-focused library, rucaparib conditional, profiling panel (AID 1508598); conditions: patient-derived ovarian cancer cells, CellTiter-Glo viability, 144 h, stronger effect = lower value
[12] = viability loss in pontine glioma line – cell-based, JHH-DIPG-1, MIPE4.0, CellTiter-Glo, qHTS, dose response (AID 1347062; cut-off not given, nearly all actives have AC50 up to about 27 µM;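 note: cells exposed to compound for two days before readout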); conditions: JHH-DIPG-1 viability, CellTiter-Glo ATP luminescence
[13] = stronger effect = lower value, cell number ratio, induced over uninduced
[14] = measured here: relative caspase fold change +Dox/-Dox
[15] = measured here: total cells with miR-34 induction, stronger effect = lower value
[16] = measured here: total cells without miR-34 induction
[17] = MELAS cybrid survival, CellTiter-Glo 48 h, stronger effect = higher value
[18] = Rieske KO mouse fibroblast survival, CellTiter-Glo 72 h
[19] = at 0.000305 µM, OCI-C5x cells, with rucaparib 10 µM, 100% = cells with rucaparib alone
[20] = at 0.000305 µM, OCI-C5x cells, without rucaparib
[21] = at 0.000305 µM, OCI-P5x cells, with rucaparib 20 µM, 100% = cells with rucaparib alone
[22] = at 0.000305 µM, OCI-P5x cells, without rucaparib
[23] = at 0.00122 µM, OCI-C5x cells, with rucaparib 10 µM, 100% = cells with rucaparib alone
[24] = at 0.00122 µM, OCI-C5x cells, without rucaparib
[25] = at 0.00122 µM, OCI-P5x cells, with rucaparib 20 µM, 100% = cells with rucaparib alone
[26] = at 0.00122 µM, OCI-P5x cells, without rucaparib
[27] = at 0.00488 µM, OCI-C5x cells, with rucaparib 10 µM, 100% = cells with rucaparib alone
[28] = at 0.00488 µM, OCI-C5x cells, without rucaparib
[29] = at 0.00488 µM, OCI-P5x cells, with rucaparib 20 µM, 100% = cells with rucaparib alone
[30] = at 0.00488 µM, OCI-P5x cells, without rucaparib
[31] = at 0.0195 µM, OCI-C5x cells, with rucaparib 10 µM, 100% = cells with rucaparib alone
[32] = at 0.0195 µM, OCI-C5x cells, without rucaparib
[33] = at 0.0195 µM, OCI-P5x cells, with rucaparib 20 µM, 100% = cells with rucaparib alone
[34] = at 0.0195 µM, OCI-P5x cells, without rucaparib
[35] = at 0.0781 µM, OCI-C5x cells, with rucaparib 10 µM, 100% = cells with rucaparib alone
[36] = at 0.0781 µM, OCI-C5x cells, without rucaparib
[37] = at 0.0781 µM, OCI-P5x cells, with rucaparib 20 µM, 100% = cells with rucaparib alone
[38] = at 0.0781 µM, OCI-P5x cells, without rucaparib
[39] = at 0.313 µM, OCI-C5x cells, with rucaparib 10 µM, 100% = cells with rucaparib alone
[40] = at 0.313 µM, OCI-C5x cells, without rucaparib
[41] = at 0.313 µM, OCI-P5x cells, with rucaparib 20 µM, 100% = cells with rucaparib alone
[42] = at 0.313 µM, OCI-P5x cells, without rucaparib
[43] = at 1.25 µM, OCI-C5x cells, with rucaparib 10 µM, 100% = cells with rucaparib alone
[44] = at 1.25 µM, OCI-C5x cells, without rucaparib
[45] = at 1.25 µM, OCI-P5x cells, with rucaparib 20 µM, 100% = cells with rucaparib alone
[46] = at 1.25 µM, OCI-P5x cells, without rucaparib
[47] = at 5 µM, OCI-C5x cells, with rucaparib 10 µM, 100% = cells with rucaparib alone
[48] = at 5 µM, OCI-C5x cells, without rucaparib
[49] = at 5 µM, OCI-P5x cells, with rucaparib 20 µM, 100% = cells with rucaparib alone
[50] = at 5 µM, OCI-P5x cells, without rucaparib

CCOc1ccccc1OCCNC(C)Cc1ccc(OC)c(S(N)(=O)=O)c1 (stereo unspecified)
inactive: outcome [1] | outcome [2] | outcome [3]

CCCCOc1c(C(=O)c2c(F)cc(C)cc2F)cnc2n[nH]cc12
inactive: outcome [1] | fold change [6, 13] 1.03 | z-score [7, 17] 0.523
active: AC50 [2] 4.18 µM | AC50 [4] 1.66 µM | IC50 [5] 3.72 µM
1950: cell count [6, 15]
1900: cell count [6, 16]
0.597: fold change [6, 14]
-1.74: z-score [7, 18]

CN(C)c1nc(Cc2ccc(NC(=O)c3ccc4ccccc4c3)cc2)nc(Cl)c1CC(=O)O
inactive: outcome [1] | outcome [3]

CN1CCN(c2cc(C(=O)Nc3ccc4c(c3)-c3c(c(C(N)=O)nn3-c3ccc(F)cc3)CC4)c(Cl)cn2)CC1
active: AC50 [1] 9.35 µM | AC50 [2] 18.7 µM | AC50 [8] 14.8 µM | AC50 [4] 10.5 µM | AC50 [3] 23.5 µM | AC50 [9] 13.2 µM

COc1ccc2cc(-c3nc(-c4ccc(S(C)=O)cc4)[nH]c3-c3ccncc3)ccc2c1 (stereo unspecified)
5750: cell count [6, 16]
0.971: z-score [7, 18]
4.96: SSMD [10]
0.892: fold change [6, 14]
inactive: outcome [1] | outcome [8] | outcome [3] | fold change [6, 13] 1.33 | plate-normalised HSF1 focus index [10] 1.27 | z-score [7, 17] -0.573 | viability [11, 19] 108% | viability [11, 20] 102% | viability [11, 21] 107% | viability [11, 22] 103% | viability [11, 24] 101% | viability [11, 25] 107% | viability [11, 26] 105% | viability [11, 27] 106% | viability [11, 29] 103% | viability [11, 32] 107% | viability [11, 35] 104% | viability [11, 36] 109% | viability [11, 39] 145% | viability [11, 40] 122% | viability [11, 43] 122% | viability [11, 44] 148% | viability [11, 45] 106% | viability [11, 47] 110% | viability [11, 48] 113%
7650: cell count [6, 15]
active: AC50 [4] 14.8 µM | viability [11, 23] 95.3% | viability [11, 28] 95.5% | viability [11, 30] 96.1% | viability [11, 31] 96.9% | viability [11, 33] 91.1% | viability [11, 34] 90.7% | viability [11, 37] 95.6% | viability [11, 38] 95.1% | viability [11, 41] 87.7% | viability [11, 42] 93.7% | viability [11, 46] 84% | viability [11, 49] 26.6% | viability [11, 50] 26.9%
6890: cell count [10]

CCOC(=O)N1c2ccc(C(F)(F)F)cc2[C@@H](N(Cc2cc(C(F)(F)F)cc(C(F)(F)F)c2)C(=O)OC)C[C@H]1CC
inactive: outcome [1] | outcome [8] | outcome [3] | outcome [9] | outcome [5]

O=C(NOC[C@H](O)CO)c1ccc(F)c(F)c1Nc1ccc(I)cc1F
inactive: outcome [3] | fold change [6, 13] 1.03 | plate-normalised HSF1 focus index [10] 1.21 | viability [11, 19] 115% | viability [11, 20] 103% | viability [11, 23] 110% | viability [11, 24] 103% | viability [11, 27] 111% | viability [11, 28] 101% | viability [11, 31] 111% | viability [11, 35] 120%
active: AC50 [1] 1.05 µM | AC50 [12] 2.35 µM | viability [11, 21] 79.9% | viability [11, 22] 86.4% | viability [11, 25] 73.1% | viability [11, 26] 80% | viability [11, 29] 60% | viability [11, 30] 73.8% | viability [11, 32] 96.8% | viability [11, 33] 51.1% | viability [11, 34] 67.5% | viability [11, 36] 94.3% | viability [11, 37] 46.8% | viability [11, 38] 62.3% | viability [11, 39] 98.2% | viability [11, 40] 86.8% | viability [11, 41] 41% | viability [11, 42] 50.2% | viability [11, 43] 66.9% | viability [11, 44] 68.4% | viability [11, 45] 40.4% | viability [11, 46] 44.1% | viability [11, 47] 34.4% | viability [11, 48] 37.4% | viability [11, 49] 30.5% | viability [11, 50] 38.4%
2.04: fold change [6, 14]
2470: cell count [6, 16]
7460: cell count [10]
2530: cell count [6, 15]
3.29: SSMD [10]

CC[C@]1(O)C[C@@H]2CN(CCc3c([nH]c4ccccc34)[C@@](C(=O)OC)(c3cc4c(cc3OC)N(C=O)[C@@H]3C45CCN4CC=C[C@](CC)([C@H]45)[C@@H](OC(C)=O)[C@]3(O)C(=O)OC)C2)C1 (stereo partly specified)
6870: cell count [10]
inactive: outcome [1] | outcome [2] | plate-normalised HSF1 focus index [10] 1.12
2.03: SSMD [10]

CC(C)OC(=O)C1=CN(C(=O)c2ccc(F)c(F)c2)CC(C)(C)c2c1[nH]c1ccccc21
active: AC50 [2] 26.4 µM
7590: cell count [6, 16]
7100: cell count [10]
3.1: SSMD [10]
inactive: outcome [1] | outcome [8] | outcome [4] | outcome [3] | outcome [9] | outcome [5] | fold change [6, 13] 0.997 | plate-normalised HSF1 focus index [10] 1.17 | z-score [7, 17] -0.00254 | viability [11, 19] 123% | viability [11, 20] 126% | viability [11, 21] 115% | viability [11, 22] 112% | viability [11, 23] 116% | viability [11, 24] 130% | viability [11, 25] 117% | viability [11, 26] 110% | viability [11, 27] 128% | viability [11, 28] 128% | viability [11, 29] 111% | viability [11, 30] 115% | viability [11, 31] 108% | viability [11, 32] 126% | viability [11, 33] 118% | viability [11, 34] 115% | viability [11, 35] 112% | viability [11, 36] 128% | viability [11, 37] 115% | viability [11, 38] 116% | viability [11, 39] 125% | viability [11, 40] 131% | viability [11, 41] 113% | viability [11, 42] 114% | viability [11, 43] 114% | viability [11, 44] 122% | viability [11, 45] 114% | viability [11, 46] 106% | viability [11, 47] 125% | viability [11, 48] 118% | viability [11, 49] 114% | viability [11, 50] 113%
0.0698: z-score [7, 18]
7570: cell count [6, 15]
0.501: fold change [6, 14]
